# About 79,000 compounds went through this panel and 15% of them were active in at least one assay; those are over-represented in the sample as a whole. A number with no mark means an inactive call. Activity calls are given as the source filed them. Rule as the data show it: active = growth inhibition above about 70%; inactive = the rest.
# Columns and labels:
# [1] = NCI Yeast Anticancer Drug Screen. Data for the wt1 strain (AID 149);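 also: 0% = growth of vehicle-treated wt1 cultures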; details: S. cerevisiae wt1 strain (SPY 50644) growth inhibition, stronger effect = higher value
# Method in brief: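 wt1 strain grown with compound or vehicle; inhibition taken from the growth difference.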
# [2] = NCI Yeast Anticancer Drug Screen. Data for the rad50EPP+ strain (AID 151);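 also: 0% = growth of vehicle-treated control cultures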; details: S. cerevisiae rad50 mutant strain, stronger effect = higher value
# Method in brief: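 Compounds were applied to the rad50EPP+ yeast strain, which bears a defined DNA repair alteration, and growth inhibition was determined relative to vehicle-treated cultures.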
# [3] = NCI Yeast Anticancer Drug Screen. Data for the mgt1 strain (AID 153); details: S. cerevisiae mgt1 mutant growth inhibition, stronger effect = higher value
# Method in brief: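 Strain: mgt1 yeast, one of a set carrying defined DNA damage repair or cell cycle control alterations. Compound-treated growth compared with vehicle.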
# [4] = NCI Yeast Anticancer Drug Screen. Data for the rad50 strain (AID 155);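 also: 0% = growth of vehicle-only cultures of the same strain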; details: S. cerevisiae rad50 strain growth inhibition, stronger effect = higher value
# Method in brief: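 DNA repair mutant yeast, compound exposure, growth read-out; inhibition is taken relative to vehicle.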
# [5] = NCI Yeast Anticancer Drug Screen. Data for the mec2-1 strain (AID 157); details: S. cerevisiae mec2-1 strain, stronger effect = higher value
# Method in brief: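 Strain: mec2-1 (DNA repair/cell cycle alteration). Compound exposure, then growth measured; inhibition expressed relative to vehicle.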
# [6] = NCI Yeast Anticancer Drug Screen. Data for the rad14 strain (AID 159);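 also: 0% = growth of vehicle-treated control cultures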; details: S. cerevisiae rad14 strain growth inhibition, stronger effect = higher value
# Method in brief: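 DNA repair-defective yeast, compound-exposed; % growth inhibition derived by comparison with vehicle-treated controls.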
# [7] = NCI Yeast Anticancer Drug Screen. Data for the sgs1 mgt1 strain (AID 161);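 also: 0% = growth of cultures given vehicle only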; details: S. cerevisiae sgs1 mgt1 strain, stronger effect = higher value
# Method in brief: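 Inhibition of yeast growth, normalised to vehicle-treated controls, is reported for a strain bearing genetic alterations in DNA damage repair.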
# [8] = NCI Yeast Anticancer Drug Screen. Data for the CLN2oe strain (AID 163);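 also: 0% = growth of vehicle-only control cultures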; details: S. cerevisiae CLN2oe strain, stronger effect = higher value
# Method in brief: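 Growth of a genetically modified yeast strain is measured after compound exposure and compared with cultures given vehicle alone.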
# [9] = NCI Yeast Anticancer Drug Screen. Data for the cln2 rad14 strain (AID 165);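 also: 0% = growth equal to vehicle treated cultures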; details: S. cerevisiae cln2 rad14 strain, stronger effect = higher value
# Method in brief: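 Compounds are applied to the cln2 rad14 yeast strain, and growth is then compared with that of vehicle-treated cultures to give inhibition.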
# [10] = NCI Yeast Anticancer Drug Screen. Data for the bub3 strain (AID 167); details: S. cerevisiae bub3 mutant strain, stronger effect = higher value
# Method in brief: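 In this screen, a yeast mutant lacking normal mitotic checkpoint function is challenged with compound. Relative growth versus vehicle gives the inhibition value.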
# [11] = NCI Yeast Anticancer Drug Screen. Data for the wt2 strain (AID 169);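 also: 0% = growth of vehicle-treated yeast cultures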; details: S. cerevisiae wt2 strain growth inhibition, stronger effect = higher value
# Method in brief: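 This strain belongs to a panel of yeast strains with defined genetic alterations in DNA damage repair or cell cycle control. Compounds are applied, and growth inhibition is measured against vehicle-treated cultures.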
# [12] = NCI Yeast Anticancer Drug Screen. Data for the sgs1 strain (AID 173);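 also: 0% = growth of vehicle-only control cultures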; details: S. cerevisiae sgs1 mutant, stronger effect = higher value
# Method in brief: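 Growth of a yeast strain bearing a defined genetic alteration is measured after compound treatment. Inhibition is expressed relative to vehicle-only controls.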
# [13] = NCI Yeast Anticancer Drug Screen. Data for the mlh1 rad18 strain (AID 175); details: S. cerevisiae mlh1 rad18 strain growth inhibition, stronger effect = higher value
# Method in brief: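 Read-out is yeast growth inhibition, calculated against vehicle-only controls. The compound was applied to a strain engineered with DNA damage repair alterations.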
# [14] = NCI Yeast Anticancer Drug Screen. Data for the rad18 strain (AID 177); details: S. cerevisiae rad18 mutant growth inhibition, stronger effect = higher value
# Method in brief: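 Growth of the mutant yeast strain after compound exposure, normalised to vehicle-only cultures.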
# [15] = NCI Yeast Anticancer Drug Screen. Data for the mlh1 strain (AID 171);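 also: 0% = growth of vehicle-treated control cultures of the same strain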; details: S. cerevisiae mlh1 strain growth inhibition, stronger effect = higher value
# Method in brief: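 Growth of the mutant yeast strain after compound exposure, expressed as inhibition relative to vehicle-only controls.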
# [16] = at 5.0 µM (retest, dose inferred, filed as 0.5)
# [17] = at 50.0 µM (retest, dose inferred, filed as 5.0)
smiles,measurement,setting,value
O=c1c(Br)cc2c(-c3ccccc3)c3cc(Br)c(O)c(Br)c3oc-2c1Br,growth inhibition,[1]; at 1.2 µM,-1%
same,growth inhibition,[1]; at 3.7 µM,11%
same,growth inhibition,[1]; at 11.0 µM,9%
same,growth inhibition,[1]; at 33.0 µM,0%
same,growth inhibition,[1]; at 100.0 µM,-4%
same,growth inhibition,[2]; at 1.2 µM,1%
same,growth inhibition,[2]; at 3.7 µM,23%
same,growth inhibition,[2]; at 11.0 µM,38%
same,growth inhibition,[2]; at 33.0 µM,57%
same,growth inhibition,[2]; at 100.0 µM,39%
same,growth inhibition,[3]; at 1.2 µM,0%
same,growth inhibition,[3]; at 3.7 µM,-2%
same,growth inhibition,[3]; at 11.0 µM,9%
same,growth inhibition,[3]; at 33.0 µM,28%
same,growth inhibition,[3]; at 100.0 µM,23%
same,growth inhibition,[4]; at 1.2 µM,-54%
same,growth inhibition,[4]; at 3.7 µM,24%
same,growth inhibition,[4]; [16],22%
same,growth inhibition,[4]; at 11.0 µM,89% (active)
same,growth inhibition,[4]; at 33.0 µM,87% (active)
same,growth inhibition,[4]; [17],13%
same,growth inhibition,[4]; at 50.0 µM,80.8% (active)
same,growth inhibition,[4]; at 100.0 µM,80% (active)
same,growth inhibition,[5]; at 1.2 µM,1%
same,growth inhibition,[5]; at 3.7 µM,4%
same,growth inhibition,[5]; [16],54%
same,growth inhibition,[5]; at 11.0 µM,-1%
same,growth inhibition,[5]; at 33.0 µM,-3%
same,growth inhibition,[5]; [17],28%
same,growth inhibition,[5]; at 50.0 µM,78.4% (active)
same,growth inhibition,[5]; at 100.0 µM,-1%
same,growth inhibition,[6]; at 1.2 µM,2%
same,growth inhibition,[6]; at 3.7 µM,17%
same,growth inhibition,[6]; at 11.0 µM,31%
same,growth inhibition,[6]; at 33.0 µM,22%
same,growth inhibition,[6]; at 100.0 µM,-4%
same,growth inhibition,[7]; [16],16%
same,growth inhibition,[7]; [17],7%
same,growth inhibition,[7]; at 50.0 µM,61.3%
same,growth inhibition,[8]; at 1.2 µM,3%
same,growth inhibition,[8]; at 3.7 µM,5%
same,growth inhibition,[8]; at 11.0 µM,9%
same,growth inhibition,[8]; at 33.0 µM,23%
same,growth inhibition,[8]; at 100.0 µM,15%
same,growth inhibition,[9]; [16],28%
same,growth inhibition,[9]; [17],12%
same,growth inhibition,[9]; at 50.0 µM,55%
same,growth inhibition,[10]; at 1.2 µM,-4%
same,growth inhibition,[10]; at 3.7 µM,4%
same,growth inhibition,[10]; [16],6%
same,growth inhibition,[10]; at 11.0 µM,76% (active)
same,growth inhibition,[10]; at 33.0 µM,92% (active)
same,growth inhibition,[10]; [17],-6%
same,growth inhibition,[10]; at 50.0 µM,54.2%
same,growth inhibition,[10]; at 100.0 µM,79% (active)
same,growth inhibition,[11]; at 1.2 µM,10%
same,growth inhibition,[11]; at 3.7 µM,17%
same,growth inhibition,[11]; at 11.0 µM,21%
same,growth inhibition,[11]; at 33.0 µM,18%
same,growth inhibition,[11]; at 100.0 µM,6%
same,growth inhibition,[12]; at 1.2 µM,0%
same,growth inhibition,[12]; at 3.7 µM,8%
same,growth inhibition,[12]; at 11.0 µM,26%
same,growth inhibition,[12]; at 33.0 µM,22%
same,growth inhibition,[12]; at 100.0 µM,13%
same,growth inhibition,[13]; [16],67%
same,growth inhibition,[13]; [17],58%
same,growth inhibition,[13]; at 50.0 µM,83.4% (active)
same,growth inhibition,[14]; at 1.2 µM,-8%
same,growth inhibition,[14]; at 3.7 µM,9%
same,growth inhibition,[14]; at 11.0 µM,1%
same,growth inhibition,[14]; at 33.0 µM,-2%
same,growth inhibition,[14]; at 100.0 µM,-10%
CCOC(=O)c1sc2[n+](c1C)C(=O)/C(=C/c1cc(OC)c(OC)c(OC)c1)S2,growth inhibition,[1]; at 1.2 µM,3%
same,growth inhibition,[1]; at 3.7 µM,2%
same,growth inhibition,[1]; at 11.0 µM,9%
same,growth inhibition,[1]; at 33.0 µM,56%
same,growth inhibition,[1]; at 100.0 µM,88% (active)
same,growth inhibition,[2]; at 1.2 µM,2%
same,growth inhibition,[2]; at 3.7 µM,6%
same,growth inhibition,[2]; at 11.0 µM,19%
same,growth inhibition,[2]; at 33.0 µM,45%
same,growth inhibition,[2]; at 100.0 µM,76% (active)
same,growth inhibition,[3]; at 1.2 µM,9%
same,growth inhibition,[3]; at 3.7 µM,12%
same,growth inhibition,[3]; at 11.0 µM,54%
same,growth inhibition,[3]; at 33.0 µM,86% (active)
same,growth inhibition,[3]; at 100.0 µM,93% (active)
same,growth inhibition,[4]; at 1.2 µM,9%
same,growth inhibition,[4]; at 3.7 µM,16%
same,growth inhibition,[4]; [16],1%
same,growth inhibition,[4]; at 11.0 µM,18%
same,growth inhibition,[4]; at 33.0 µM,68%
same,growth inhibition,[4]; [17],35%
same,growth inhibition,[4]; at 50.0 µM,41%
same,growth inhibition,[4]; at 100.0 µM,87% (active)
same,growth inhibition,[5]; at 1.2 µM,21%
same,growth inhibition,[5]; at 3.7 µM,18%
same,growth inhibition,[5]; [16],6%
same,growth inhibition,[5]; at 11.0 µM,34%
same,growth inhibition,[5]; at 33.0 µM,76% (active)
same,growth inhibition,[5]; [17],51%
same,growth inhibition,[5]; at 50.0 µM,52.5%
same,growth inhibition,[5]; at 100.0 µM,92% (active)
same,growth inhibition,[6]; at 1.2 µM,12%
same,growth inhibition,[6]; at 3.7 µM,3%
same,growth inhibition,[6]; at 11.0 µM,28%
same,growth inhibition,[6]; at 33.0 µM,77% (active)
same,growth inhibition,[6]; at 100.0 µM,92% (active)
same,growth inhibition,[7]; [16],-4%
same,growth inhibition,[7]; [17],64%
same,growth inhibition,[7]; at 50.0 µM,80.5% (active)
same,growth inhibition,[8]; at 1.2 µM,11%
same,growth inhibition,[8]; at 3.7 µM,5%
same,growth inhibition,[8]; at 11.0 µM,26%
same,growth inhibition,[8]; at 33.0 µM,76% (active)
same,growth inhibition,[8]; at 100.0 µM,83% (active)
same,growth inhibition,[10]; at 1.2 µM,12%
same,growth inhibition,[10]; at 3.7 µM,7%
same,growth inhibition,[10]; [16],-10%
same,growth inhibition,[10]; at 11.0 µM,21%
same,growth inhibition,[10]; at 33.0 µM,60%
same,growth inhibition,[10]; [17],12%
same,growth inhibition,[10]; at 50.0 µM,40.9%
same,growth inhibition,[10]; at 100.0 µM,66%
same,growth inhibition,[11]; at 1.2 µM,2%
same,growth inhibition,[11]; at 3.7 µM,3%
same,growth inhibition,[11]; at 11.0 µM,47%
same,growth inhibition,[11]; at 33.0 µM,85% (active)
same,growth inhibition,[11]; at 100.0 µM,95% (active)
same,growth inhibition,[15]; at 1.2 µM,9%
same,growth inhibition,[15]; at 3.7 µM,9%
same,growth inhibition,[15]; at 11.0 µM,36%
same,growth inhibition,[15]; at 33.0 µM,82% (active)
same,growth inhibition,[15]; at 100.0 µM,93% (active)
same,growth inhibition,[12]; at 1.2 µM,17%
same,growth inhibition,[12]; at 3.7 µM,23%
same,growth inhibition,[12]; at 11.0 µM,48%
same,growth inhibition,[12]; at 33.0 µM,90% (active)
same,growth inhibition,[12]; at 100.0 µM,95% (active)
same,growth inhibition,[13]; [16],6%
same,growth inhibition,[13]; [17],60%
same,growth inhibition,[13]; at 50.0 µM,25.1%
same,growth inhibition,[14]; at 1.2 µM,19%
same,growth inhibition,[14]; at 3.7 µM,27%
same,growth inhibition,[14]; at 11.0 µM,40%
same,growth inhibition,[14]; at 33.0 µM,75% (active)
same,growth inhibition,[14]; at 100.0 µM,88% (active)
COc1cc(NCCCCCNC(C)C)c2ncccc2c1Cl,growth inhibition,[1]; at 1.2 µM,-2%
same,growth inhibition,[1]; at 3.7 µM,3%
same,growth inhibition,[1]; at 11.0 µM,1%
same,growth inhibition,[1]; at 33.0 µM,2%
same,growth inhibition,[1]; at 100.0 µM,-8%
same,growth inhibition,[2]; at 1.2 µM,1%
same,growth inhibition,[2]; at 3.7 µM,-1%
same,growth inhibition,[2]; at 11.0 µM,1%
same,growth inhibition,[2]; at 33.0 µM,9%
same,growth inhibition,[2]; at 100.0 µM,13%
same,growth inhibition,[3]; at 1.2 µM,-5%
same,growth inhibition,[3]; at 3.7 µM,-3%
same,growth inhibition,[3]; at 11.0 µM,1%
same,growth inhibition,[3]; at 33.0 µM,3%
same,growth inhibition,[3]; at 100.0 µM,33%
same,growth inhibition,[4]; at 1.2 µM,-1%
same,growth inhibition,[4]; at 3.7 µM,2%
same,growth inhibition,[4]; [16],8%
same,growth inhibition,[4]; at 11.0 µM,4%
same,growth inhibition,[4]; at 33.0 µM,7%
same,growth inhibition,[4]; [17],12%
same,growth inhibition,[4]; at 50.0 µM,49.7%
same,growth inhibition,[4]; at 100.0 µM,24%
same,growth inhibition,[5]; at 1.2 µM,-1%
same,growth inhibition,[5]; at 3.7 µM,2%
same,growth inhibition,[5]; [16],-3%
same,growth inhibition,[5]; at 11.0 µM,3%
same,growth inhibition,[5]; at 33.0 µM,4%
same,growth inhibition,[5]; [17],13%
same,growth inhibition,[5]; at 50.0 µM,6.65%

# — PubChem BioAssay (NCI)
